Assay results as given in PubChem BioAssay (NCATS).
A number with no mark means an inactive call. The list shows a part of the results. Records with an inconclusive call do not appear. The source made the active and inactive calls. Calls come from the whole dose curve; as a rule, active = well fitted curve in the direction sought with a large enough effect; inconclusive = small, poorly fitted or top-dose-only effect, or another doubt; inactive = no such curve, though single readings can be large; an effect the other way counts as inactive or inconclusive.

target: DNA dC->dU-editing enzyme APOBEC-3G (Homo sapiens) (UniProt Q9HC16); assay: qHTS for inhibitors of Vif-A3G interactions: Validation (AID 588379); settings: Vif-A3G protein interaction assay; series mostly up to 46.1 µM; activity change, negative = inhibition: at the top concentration; note: 0% is about no effect
Sequence (Q9HC16 whole entry, looked up): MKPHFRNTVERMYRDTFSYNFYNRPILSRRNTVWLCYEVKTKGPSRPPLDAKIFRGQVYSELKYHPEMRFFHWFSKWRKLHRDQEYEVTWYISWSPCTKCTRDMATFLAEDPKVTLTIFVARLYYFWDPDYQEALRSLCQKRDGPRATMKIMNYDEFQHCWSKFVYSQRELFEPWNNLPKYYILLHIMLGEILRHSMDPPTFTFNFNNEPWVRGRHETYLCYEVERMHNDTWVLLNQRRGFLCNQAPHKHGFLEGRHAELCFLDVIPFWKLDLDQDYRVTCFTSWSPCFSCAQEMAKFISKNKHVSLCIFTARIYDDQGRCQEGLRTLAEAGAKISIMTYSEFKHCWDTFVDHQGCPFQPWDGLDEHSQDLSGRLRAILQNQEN
In short: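 Yellow fluorescence (Ex 488, Em 500-530) of Vif-coexpressing HeLa A3G-eYFP cells, scanned by Acumen cytometer, reports blocked A3G degradation. Cells plated at 700/well overnight at 37 deg C before compound addition, then a further overnight compound incubation at 37 deg C.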

Row | SMILES | activity change, negative = inhibition [%]
1 | C=C(CO)C1Cc2c(ccc3c2OC2COc4cc(OC)c(OC)cc4C2C3=O)O1 (stereo not given) | -4.87
2 | C1CCN2CC3CC(CN4CCCC[C@@H]34)C2C1 (stereo not given in full) | -1.78
3 | CC[C@]12CCCN3CCc4c(n(c5ccccc45)C(=O)C1)[C@H]32 | -3.61
4 | CC1C(=O)OC2CC34C5CC(C(C)(C)C)C36C(OC(=O)C6O)OC4(C(=O)O5)C21O (stereo not given) | -4.18
5 | C=C[C@@H]1CN2CC[C@@H]1C[C@@H]2[C@@H](O)c1ccnc2ccc(OC)cc12 | -3.32
6 | CC1=CC(=O)C2=C(C)CCC3C(C)C(=O)OC3C12 (stereo not given) | 3.91
7 | CC(C)c1ccc2c(c1)CC[C@@H]1[C@@](C)(CN)CCC[C@]21C | -1.29
8 | COc1cc([C@@H]2c3cc4c(cc3C(OC3OC5COC(C)OC5C(O)C3O)C3COC(=O)[C@@H]32)OCO4)cc(OC)c1O (stereo not given in full) | -17
9 | CC1(C)S[C@H]2[C@@H](NC(=O)C(N)c3ccccc3)C(=O)N2[C@H]1C(=O)O (stereo not given in full) | 3.11
10 | C[C@H]1[C@H](C)CC[C@]2(C(=O)O)CC[C@]3(C)C(=CCC4[C@@]5(C)CC[C@H](O)C(C)(C)[C@@H]5CC[C@]43C)[C@H]12 (stereo not given in full) | 1.93
11 | C[C@H](CCC(=O)O)[C@H]1CC[C@@H]2[C@H]3CC[C@H]4C[C@H](O)CC[C@]4(C)[C@@H]3CC[C@@]21C | -3.95

test system: not listed separately; assay: qHTS Assay for the Inhibitors of L3MBTL1: Hit Validationin AlphaScreen Counterscreen (AID 602224); settings: signal inhibition; series mostly up to 57.1 µM; activity change, negative = inhibition: at the top concentration; note: 0% is about no effect
Text: The histone code is comprised of many post-translational modifications that occur mainly in histone tail peptides. The identity and location of these marks are read by a variety of histone binding proteins that are emerging as important regulators of cellular differentiation and development and are increasingly being implicated in numerous disease states. Small molecule probes that disrupt the interaction between histone binding proteins and chromatin would enable a systematic chemical biology study of proteins that read the histone code and could potentially reveal new targets for drug discovery. However, no such small molecules are known. This dearth of quality molecular probes can largely be attributed to the novelty of the target class and the lack of screening assays. This proposal details the development of the first high-throughput screening assay for the discovery of inhibitors of methyl-lysine binding proteins and how it can be used to initiate a full-scale discovery effort for antagonists of histone binding proteins. Specifically, this work focuses on an AlphaScreen(tm)-based HTS assay for Malignant Brain Tumor (MBT) domain-containing proteins, which bind to the lower methylation states of lysine residues present in histone tail peptides.
Although AlphaScreen has significant advantages with its utility in a variety of epigenetic target assays, the primary screening data (linked to this assay) should be used with caution due to the prevalence of screening artifacts. An AlphaScreen counterscreen was developed and ran against any putative actives to eliminate non-specific artifacts. […] Compounds that were active in the primary screen were run in this this counterscreen. Compounds that are active in this screen are compounds that are artifacts in the primary screen.
NIH Chemical Genomics Center [NCGC]
NIH Molecular Libraries Probe Centers Network [MLPCN]
Assay Submitter (PI): William Janzen, University of Carolina, Chapel Hill
Biotinylated hexahistidine (b-His6) (PerkinElmer, Waltham, MA) will be added to 1,536-well plates in a 3 uL dispense. Compounds will be added in a 23 nL pin-transfer step, and plates will be incubated at room temperature for 15 min. Streptavidin-coated donor and nickel chelate acceptor AlphaScreen beads will be added (1 uL) for final concentrations of 10 ug/mL each bead and 1 nM b-His6, and plates read as described above (qHTS assay) after a 30 min incubation at room temperature in the dark

Row | SMILES | activity change, negative = inhibition [%]
12 | CC(C)(C)OC(=O)NCCCCCNC(=O)c1[nH]cnc1C(=O)Nc1nccs1 | 50.5
13 | Oc1ccc(N=Nc2nccs2)c(O)c1 | -65.9
14 | COc1cccc2c(C)c(C(=O)O)[nH]c12 | 4.19
15 | O=C(COC(=O)c1ccc(F)cc1F)Nc1ncccn1 | -12.9
16 | Cn1c2ccccc2c(=O)c2c(=O)n(Cc3ccco3)c(COc3ccccc3)nc21 | -3.61

target: DNA polymerase iota (Homo sapiens) (UniProt Q9UNA4); assay: qHTS for Inhibitors of Polymerase Iota: Confirmatory Assay for Cherry-picked Compounds (AID 720496); settings: Pol iota primer extension, TAMRA/BHQ fluorescence; note: potency is the fitted concentration of half-maximal effect
Sequence (Q9UNA4 whole entry, looked up): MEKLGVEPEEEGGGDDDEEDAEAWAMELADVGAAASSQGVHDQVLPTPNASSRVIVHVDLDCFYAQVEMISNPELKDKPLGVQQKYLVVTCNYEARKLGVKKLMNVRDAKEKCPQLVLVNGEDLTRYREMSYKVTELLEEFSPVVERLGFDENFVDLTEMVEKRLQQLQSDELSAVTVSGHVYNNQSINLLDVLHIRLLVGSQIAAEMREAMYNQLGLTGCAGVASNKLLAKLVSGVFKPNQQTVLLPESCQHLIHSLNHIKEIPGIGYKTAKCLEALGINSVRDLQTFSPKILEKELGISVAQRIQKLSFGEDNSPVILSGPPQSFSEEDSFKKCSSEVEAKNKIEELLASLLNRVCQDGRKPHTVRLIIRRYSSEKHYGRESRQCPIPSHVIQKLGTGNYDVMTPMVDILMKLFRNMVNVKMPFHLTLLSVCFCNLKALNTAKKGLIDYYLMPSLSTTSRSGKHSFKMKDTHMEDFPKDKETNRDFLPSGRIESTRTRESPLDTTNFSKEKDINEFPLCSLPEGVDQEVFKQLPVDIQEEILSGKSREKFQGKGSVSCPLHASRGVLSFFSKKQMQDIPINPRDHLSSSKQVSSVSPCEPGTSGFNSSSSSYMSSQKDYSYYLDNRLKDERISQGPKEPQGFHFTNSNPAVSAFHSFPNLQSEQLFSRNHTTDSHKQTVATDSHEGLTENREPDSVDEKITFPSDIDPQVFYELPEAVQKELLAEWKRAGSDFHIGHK
In short: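 Using TAMRA dequenching as read-out, activity of 10 nM human Pol iota on 50 nM (final) primer/reporter/template substrate was tracked from 0 to 10 min, following a 15 min room-temperature compound preincubation.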

Row | SMILES | Potency
17 | COCCNC(=O)Nc1ccc2nc(-c3ccco3)c(-c3ccco3)nc2c1 | 7.52 µM (active)
18 | O=C(COC(=O)c1ccc(F)cc1F)Nc1ncccn1 | 21.2 µM (active)
19 | COc1ccc(Cc2nnc(NC(=O)Cc3cccs3)s2)cc1 | 16.8 µM (active)
20 | CSc1nnc(SCc2nc3sc(C(=O)O)c(C)c3c(=O)[nH]2)s1 | 18.9 µM (active)
21 | Cn1c2ccccc2c(=O)c2c(=O)n(Cc3ccco3)c(COc3ccccc3)nc21 | 75.2 µM (active)

target: DNA polymerase eta (Homo sapiens) (UniProt Q9Y253); assay: qHTS for Inhibitors of Polymerase Eta: Confirmatory Assay for Cherry-picked Compounds (AID 720502); settings: Pol eta primer extension, TAMRA/BHQ fluorescence, 10 min; note: potency is the fitted concentration of half-maximal effect
Sequence (Q9Y253 whole entry, looked up): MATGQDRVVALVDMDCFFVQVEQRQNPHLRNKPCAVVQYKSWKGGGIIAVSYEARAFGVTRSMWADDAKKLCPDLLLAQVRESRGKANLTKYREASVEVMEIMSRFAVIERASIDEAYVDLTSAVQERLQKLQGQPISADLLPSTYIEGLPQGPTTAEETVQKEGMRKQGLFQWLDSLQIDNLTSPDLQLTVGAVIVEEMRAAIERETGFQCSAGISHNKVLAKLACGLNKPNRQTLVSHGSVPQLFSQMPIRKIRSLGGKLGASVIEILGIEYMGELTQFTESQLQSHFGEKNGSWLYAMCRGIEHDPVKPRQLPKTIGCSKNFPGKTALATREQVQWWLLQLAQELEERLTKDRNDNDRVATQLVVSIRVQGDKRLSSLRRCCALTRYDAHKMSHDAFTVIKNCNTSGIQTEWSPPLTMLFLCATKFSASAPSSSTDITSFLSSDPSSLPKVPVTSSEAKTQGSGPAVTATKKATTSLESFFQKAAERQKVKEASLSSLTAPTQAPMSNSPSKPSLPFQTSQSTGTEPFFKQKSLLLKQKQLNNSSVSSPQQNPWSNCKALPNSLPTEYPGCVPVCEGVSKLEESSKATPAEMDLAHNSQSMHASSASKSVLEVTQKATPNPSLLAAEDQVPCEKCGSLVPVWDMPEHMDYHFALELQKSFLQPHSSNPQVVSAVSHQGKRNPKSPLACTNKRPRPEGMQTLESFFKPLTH
In short: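 The reaction starts with 50 nM final labeled DNA substrate added to Pol eta (10 nM) that had sat with compound for 15 min. TAMRA emission at 598 nm is read at 0 and 10 min.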

Row | SMILES | Potency
22 | COCCNC(=O)Nc1ccc2nc(-c3ccco3)c(-c3ccco3)nc2c1 | 5.36 µM (active)
23 | O=C(COC(=O)c1ccc(F)cc1F)Nc1ncccn1 | 37.9 µM (active)
24 | COc1ccc(Cc2nnc(NC(=O)Cc3cccs3)s2)cc1 | 19 µM (active)
25 | CSc1nnc(SCc2nc3sc(C(=O)O)c(C)c3c(=O)[nH]2)s1 | 5.36 µM (active)
